For 61 sequences, binding signal results are on record in paper PMC7819943, “Rice protein-binding microarrays: a tool to detect cis-acting elements near promoter regions in rice”.

The full ranking holds about 35,000 sequences; the median of “fluorescence intensity (a.u.)” is about 10,000, and the highest 2% start at about 52,000. This excerpt belongs to a sample that is enriched for the highest values.

The test deals with T1, OsWOX13 (Oryza sativa, UniProt Q5QMM3 1-267).
T1 sequence: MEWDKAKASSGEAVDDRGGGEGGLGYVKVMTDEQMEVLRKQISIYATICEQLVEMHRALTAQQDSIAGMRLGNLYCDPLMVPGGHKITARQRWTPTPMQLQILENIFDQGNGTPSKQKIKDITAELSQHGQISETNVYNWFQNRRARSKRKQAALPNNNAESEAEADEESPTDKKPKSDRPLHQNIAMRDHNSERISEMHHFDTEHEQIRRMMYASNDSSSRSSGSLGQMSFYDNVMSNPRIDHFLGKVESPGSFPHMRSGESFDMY
The test is described as follows: protein-binding microarray (RPBM); PBS, 2% BSA, 51.3 ng/ul salmon testes DNA, 50 uM zinc acetate, 200 nM TF, 25 C, 1 h; high values mean tight binding. Conditions: protein: recombinant; tags: N-terminal polyhistidine and DsRed monomer fusion (pET32a); label: CyDye5-dUTP incorporated in the synthesized complementary strand; 3' TTTTT single-stranded linker to array surface; dsDNA, one strand shown. The method, boiled down:
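A custom Agilent array was converted to double-stranded form by primer extension with Cy5-dUTP and blocked with 2% BSA. Protein at 200 nM in PBS with 2% BSA, salmon testes DNA and 50 µM zinc acetate was applied for 1 h at 25 °C, followed by washing. The proteins were polyhistidine–DsRed N-terminal fusions of transcription factors, expressed in E. coli BL21-CodonPlus and Ni–NTA-purified. The binding signal is per-feature fluorescence intensity (arbitrary units) from an Axon 4000B scanner.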
Consider “ATAAAATTAAAGTAAATGTGATACAAACGTGGCATGTTTGCGGAGTCACCTAGTGCAG”, for which the binding signal was 8490 fluorescence intensity (a.u.).

Regarding “GCAAATGTAGGTAAGATTGAGATTGACTTTATGTGGGTCCCGGAGTCACCTAGTGCAG”, the binding signal was 12500 fluorescence intensity (a.u.). On to “GCCTGATTATCCATTGTTCATCCTGCCATATTGATTTCAGCGGAGTCACCTAGTGCAG”, for which the binding signal is 30300 fluorescence intensity (a.u.). Next, “AGGCTAATTAACAGAGAGGGGACAATATGCAACAACGTATCGGAGTCACCTAGTGCAG”: 24000 fluorescence intensity (a.u.); “GCTCCAATTTAATTTCAAAATGAATTTATATATTCATTGTCGGAGTCACCTAGTGCAG”: 14100 fluorescence intensity (a.u.); “ACAACAACAGCTTTGATCAATCAATCCATCAACTCAGGTTCGGAGTCACCTAGTGCAG”: 11400 fluorescence intensity (a.u.).

For the sequence “ATTAAAACTTAATTAAATATACTAATAGCTTTCTCATTTTCGGAGTCACCTAGTGCAG”, the binding signal was 7350 fluorescence intensity (a.u.). Then “TTTTGATTTGCCACATTTGCAGTGGCATGGATCCAATTAACGGAGTCACCTAGTGCAG”, with 15000 fluorescence intensity (a.u.); and “ATGTATTTAATTATAGATTTAATAAAATTAATCTAGTGTTCGGAGTCACCTAGTGCAG”, with 17500 fluorescence intensity (a.u.). Consider “TTTACTAAGCAATCAAGATAACCTGATGTGCCTATCCATCCGGAGTCACCTAGTGCAG”, for which the binding signal is 10200 fluorescence intensity (a.u.). Then “GCGTCCATCTAATCTAATCTAACCACCCTGCACGAATCGCCGGAGTCACCTAGTGCAG”, with 8750 fluorescence intensity (a.u.). Next, “TTAATTGATTTAGTTGGTGACCTTATATCTTGTTTAGATACGGAGTCACCTAGTGCAG”: 60600 fluorescence intensity (a.u.); “ACATAACATATGAGATTGAAATTTCTTGAACCATACATTACGGAGTCACCTAGTGCAG”: 9950 fluorescence intensity (a.u.). Next, “ACATTAATGATTAGAGACCATATTGTCATCAACTATTGTACGGAGTCACCTAGTGCAG”: 30800 fluorescence intensity (a.u.); “GAATACTGACAGTAAAGATGATTGCAGAATTAGCTCATAGCGGAGTCACCTAGTGCAG”: 19400 fluorescence intensity (a.u.).

Regarding “CGAGCTTTAATCAATTAATCTGGAGTTTAGTGAATATATTCGGAGTCACCTAGTGCAG”, the binding signal is 9200 fluorescence intensity (a.u.).

“GCTGTTTGATCCATAATTTATCCGCGCGTCGTCACTCCGACGGAGTCACCTAGTGCAG”: the binding signal is 5840 fluorescence intensity (a.u.).

Take “CCTAATTAATCCATGATTAGTCATAAGTGTTACAATAATCCGGAGTCACCTAGTGCAG”: the binding signal is 55500 fluorescence intensity (a.u.). In the case of “ATTAATCCACAATTATCAAAAGTTTACTGTAGCATCACATCGGAGTCACCTAGTGCAG”, the binding signal was 5730 fluorescence intensity (a.u.).

Turning to “CGTTGATTATTGCGATCGAAACCGTCTCATATAATTTTGCCGGAGTCACCTAGTGCAG”, the binding signal is 52500 fluorescence intensity (a.u.).

With “AATTGACGTAATTTCAGGTCGTATTTGTGGTGCAACAACCCGGAGTCACCTAGTGCAG”, the binding signal is 16600 fluorescence intensity (a.u.). Next, “AAGTTTGATTAAAATTGGAACGATGTGATGGAAAAGTTAGCGGAGTCACCTAGTGCAG”: 17300 fluorescence intensity (a.u.); “CAGAAACTGAAATACCAATTGATTCTTCCAATTCCCTGAACGGAGTCACCTAGTGCAG”: 6740 fluorescence intensity (a.u.). For the sequence “TCTCTGTGATTGAAACCTTGTCTCTGAAATGCTTGAGGGCCGGAGTCACCTAGTGCAG”, the binding signal was 55400 fluorescence intensity (a.u.). Next, “GATTTAAACTGAAACGAACAGATTCTTTGTTCTTTGCATACGGAGTCACCTAGTGCAG”: 9800 fluorescence intensity (a.u.). As to “TTAAATTTAATTAAATTTAAAGCAGTTTGATTTTGACCAACGGAGTCACCTAGTGCAG”, the binding signal is 56000 fluorescence intensity (a.u.). Then “CGATGATTGTTAGTATACACTATATGTATGGTGTTTATCCCGGAGTCACCTAGTGCAG”, with 40600 fluorescence intensity (a.u.); and “ACGGTAATTAACGTTGATTACCATAATTAGCGGCGCATTGCGGAGTCACCTAGTGCAG”, with 65200 fluorescence intensity (a.u.); and “TCAAACTTACATAATTTACATGCCATGTTATCCAATATGCCGGAGTCACCTAGTGCAG”, with 11100 fluorescence intensity (a.u.). Consider “ATCGGCATGTTCACCAGCTCTGATTGGTAGTACGATTTTACGGAGTCACCTAGTGCAG”, for which the binding signal was 5140 fluorescence intensity (a.u.).

Consider “AATTAAATTTTAACTATTAATATTATATTTTATAAATATTCGGAGTCACCTAGTGCAG”, for which the binding signal was 6480 fluorescence intensity (a.u.). Turning to “ATAAAGACTGTTCAATCATGATGAAGCTTTACGTAAGCGGCGGAGTCACCTAGTGCAG”, the binding signal was 34900 fluorescence intensity (a.u.).

“TTACGATGATATATAATTGGACGGAAGCAGCGATCATGCTCGGAGTCACCTAGTGCAG”: the binding signal is 14100 fluorescence intensity (a.u.). Next, “GCGTAATAGTAATAATTGATTAATGGTGACACGAGAAGGACGGAGTCACCTAGTGCAG”: 46600 fluorescence intensity (a.u.); “GATAATTGAGGGATTATTTTATGGATATACTAGATCTGCACGGAGTCACCTAGTGCAG”: 52400 fluorescence intensity (a.u.); “CAATGACTGATTACTGTGTTGATAGAATTTCATATACATTCGGAGTCACCTAGTGCAG”: 34300 fluorescence intensity (a.u.). Next, “TTTATAATAGTTAATATTTAATTGATCATTTGCTAATGAGCGGAGTCACCTAGTGCAG”: 24900 fluorescence intensity (a.u.); “GCTTGATGACCAAGTATATATAAACATGTCAGTGATTATTCGGAGTCACCTAGTGCAG”: 5670 fluorescence intensity (a.u.).

Turning to “GCCTTAACTTTGTGATCATATCTTCATCTTCATTAGGCCTCGGAGTCACCTAGTGCAG”, the binding signal was 4300 fluorescence intensity (a.u.). Then “ATTTCAGATTGGGTTATTTGAGAGCTAAATTTCTAATGTACGGAGTCACCTAGTGCAG”, with 4680 fluorescence intensity (a.u.). Then “GTCATAATTTGAAATTCAAATTTAAACTATTCAAACAAAGCGGAGTCACCTAGTGCAG”, with 23300 fluorescence intensity (a.u.); and “CATTTACTAATTTGTTTGCTTGATTGTCCTGGCGAAATTGCGGAGTCACCTAGTGCAG”, with 40000 fluorescence intensity (a.u.).

On to “TCTTAATAATTATTTCTTAATTAATTCTGTGCTAATTGTGCGGAGTCACCTAGTGCAG”, for which the binding signal is 54300 fluorescence intensity (a.u.). As to “CACAGACACATTTGGTTAATTACATACCTTGTACACTTCACGGAGTCACCTAGTGCAG”, the binding signal is 6260 fluorescence intensity (a.u.).

Take “GTGTAATTACACTATAATTGCACTATAATTATATCTGTCACGGAGTCACCTAGTGCAG”: the binding signal was 61500 fluorescence intensity (a.u.). Next, “AATAAAAGATTATCATATCTAAATAGAAGATATACCATCTCGGAGTCACCTAGTGCAG”: 4160 fluorescence intensity (a.u.). Regarding “TTTCAGTTATTTCCTAATTATATTTCTATATGGACTTAGTCGGAGTCACCTAGTGCAG”, the binding signal was 9980 fluorescence intensity (a.u.). As to “AAATGAGATGACAATGATGATGATGATGGTTTCATCACCCCGGAGTCACCTAGTGCAG”, the binding signal is 4620 fluorescence intensity (a.u.). Then “CCCGTACGTGTTACCTAATCATGATGGGATGCCATAATACCGGAGTCACCTAGTGCAG”, with 3570 fluorescence intensity (a.u.).

As for “TTGTAATTAATTAACTGATTAATTAAACTGCATGAATTTTCGGAGTCACCTAGTGCAG”, the binding signal was 60100 fluorescence intensity (a.u.). Next, “TATAATTGACATGCAATTATAATAACGTGGGTTAAATATACGGAGTCACCTAGTGCAG”: 33800 fluorescence intensity (a.u.). As for “ATTGGCTATTAGATTGGCTATAGATGAATTAGAGTTAGTACGGAGTCACCTAGTGCAG”, the binding signal is 15400 fluorescence intensity (a.u.).

For “TTGCTATTTGTTGGTTTGATTTATTGCTACTGCAACAGATCGGAGTCACCTAGTGCAG”, the binding signal is 3880 fluorescence intensity (a.u.). Next, “CAGATAATTAGCTACCTGTTTAATAGATCATCTTGATCATCGGAGTCACCTAGTGCAG”: 53400 fluorescence intensity (a.u.).

Consider “AGTAGATTTTGACATGCTGTGTGTTAACAATGGGAGTAGACGGAGTCACCTAGTGCAG”, for which the binding signal is 3550 fluorescence intensity (a.u.).

For “TATGATTCTTTTCTAAAAGATTGATACGACATATCAATATCGGAGTCACCTAGTGCAG”, the binding signal is 5300 fluorescence intensity (a.u.). Then “TGATTGTACGTATTCTGATTGATTGCTTATCGATATCTCACGGAGTCACCTAGTGCAG”, with 26100 fluorescence intensity (a.u.); and “CTTAACAACTGAACTGATTGAGACAGTAGATGAAATGGAACGGAGTCACCTAGTGCAG”, with 21400 fluorescence intensity (a.u.); and “TCTGACCTGTATACTAATTTATGACCATATACTTAATCAACGGAGTCACCTAGTGCAG”, with 5380 fluorescence intensity (a.u.). Then “ATGTGTATGATGTGTTTGTTTATGTGTGGACTTTATAATACGGAGTCACCTAGTGCAG”, with 3210 fluorescence intensity (a.u.). As to “TCTAATTGGCTTACTTAATATGATTCGATCCTACAACCTCCGGAGTCACCTAGTGCAG”, the binding signal is 53700 fluorescence intensity (a.u.).
